Source: PubChem BioAssay
Sampled rows, rich in hits. Any-hit rate of the full collection: about 2.3%.
Tau fluor cs = Counterscreen qHTS for Inhibitors of Tau Fibril Formation, Fluorescence Polarization; tau K18 P301L Alexa594 fluorescence, heparin fibrillization; Potency, µM (titrated, usually from 57.7 µM); 280,000 tested, 0.93% active; AID 1463, 2008; further: nearly all actives have a fitted effect of over 55% in size
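Human tau K18 P301L (15 uM unlabeled, 0.24 uM Alexa 594-labeled) in 100 mM sodium acetate pH 7 with 20 uM heparin, 6 hr at 37 C. ThT 30 uM added, 1 hr ambient; Alexa 594 FP and total fluorescence read at 555/632 nm.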
Tau FP inhib = qHTS for Inhibitors of Tau Fibril Formation, Fluorescence Polarization. 280,000 tested, 0.39% active. Potency, µM (doses to about 57.7 µM), most hits filed as inhibitors. Microtubule-associated protein tau (Homo sapiens), P10636. AID 1468, 2008. K18 P301L tau heparin fibrillization, Alexa594 FP, 6 h; further: nearly all actives have a fitted effect of over 55% in size
Target sequence (P10636 561-689 P618L limits assumed): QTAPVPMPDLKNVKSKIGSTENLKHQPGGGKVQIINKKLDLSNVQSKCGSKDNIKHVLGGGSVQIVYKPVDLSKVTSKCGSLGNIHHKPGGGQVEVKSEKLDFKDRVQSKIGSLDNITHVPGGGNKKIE
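Human tau K18 […] P301L fragment, 15 uM unlabeled plus 0.24 uM Alexa 594-labeled tau (final), with compound and 20 uM heparin in 100 mM sodium acetate pH 7; 6 hr at 37 C, then Alexa 594 FP read.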
FBPA coupling cs = qHTS Assay for Inhibitors of Fructose-1,6-bisphosphate Aldolase from Giardia Lamblia: Coupling assay counterscreen; AID 2472, 2010; activity change, negative = inhibition, % at 58.2 µM, hits read low; 290,000 tested, 0.67% active; coupling enzyme system counterscreen, AmpLite Red fluorescence; in the data active means activity change below about -30%
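Compounds tested against the coupling enzymes alone at 57.5 uM final; readout was AmpLite Red fluorescence (525/598 nm) after 20 min at RT.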
Tau ThT inhib = qHTS for Inhibitors of Tau Fibril Formation, Thioflavin T Binding; AID 1460, 2008; Potency, µM (top dose mostly 57.4 µM), most hits filed as inhibitors; Microtubule-associated protein tau (Homo sapiens), P10636; recombinant tau K18 P301L (four-repeat tau fragment), heparin-induced fibrillization, ThT fluorescence; 270,000 tested, 2.1% active; further: nearly all actives have a fitted effect of over 55% in size
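K18 P301L tau (15 uM + 0.24 uM Alexa 594-tagged), heparin 20 uM, NaOAc pH 7, 6 h 37 C; ThT 30 uM, 1 h RT, ex 450/em 510 nm.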
USP1-UAF1 inh = Inhibitors of USP1/UAF1: Primary Screen. AID 743255, 2014. Potency, µM (series often up to 57.1 µM), actives largely listed as inhibitors. 390,000 tested, 0.23% active. recombinant USP1/UAF1, Ub-Rhodamine cleavage fluorescence. Ubiquitin carboxyl-terminal hydrolase 1 (Homo sapiens), O94782; further: nearly all actives have a fitted effect of over 60% in size
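High-throughput fluorogenic screen: 1nM USP1/UAF1 complex, Ub-Rho substrate 150nM final, 50mM HEPES pH 7.8 with 0.5mM EDTA, 0.1 mg/ml BSA, 1mM TCEP and 0.01% Tween-20.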
Numbers stand for hits; . = inactive; ? = inconclusive; / = not tested or not shown; [ ] = dose if it differs, or a comment. Unless noted, the call rests on the fitted dose curve; in most records, active means well fitted curve in the direction sought with a large enough effect; inconclusive means small, poorly fitted or top-dose-only effect, or another doubt; inactive means no such curve, though single readings can be large; an effect the other way counts as inactive or inconclusive.

SMILES	Tau fluor cs	Tau FP inhib	FBPA coupling cs	Tau ThT inhib	USP1-UAF1 inh
CN(C)c1ccc(/C=C2\CCCc3c2nc2ccccc2c3C(=O)O)cc1	/	/	.	/	.
O=C1c2ccccc2-c2onc3ccc(Oc4ccccc4)c1c23	6.3µM[quencher]	?	.	4.5µM	.
COc1cccc(NC(=O)C2CCCN2S(=O)(=O)c2ccc3nc(-c4ccccc4)[nH]c3c2)c1 (centres undefined)	.	.	/	.	.
COc1cc(/C=C2\SC(c3ccc(C)cc3)=NC2=O)cc(OC)c1OC	.	?	.	14µM	?
CCn1c(N)c(C(=O)NCC2CCCO2)sc1=S (centres undefined)	.	?	.	35µM	.
Cc1ccc(NC(=O)CS(=O)(=O)c2nc(-c3ccc(C)cc3)cn2-c2ccc(C)cc2)cc1	.	?	/	.	.
Cc1[nH]n(-c2ccc([N+](=O)[O-])cc2)c(=O)c1C=NCC1CCCO1 (centres undefined)	.	.	.	.	.
O=[N+]([O-])c1cc(Br)c(Nc2ccccc2)c([N+](=O)[O-])c1	/	/	.	/	.
O=[N+]([O-])c1ccc(Nc2ccccc2)c2nonc12	/	/	.	/	?
CCOC(=O)c1cc(-c2ccc(OC)cc2)n(CCC(=O)NC2CCC(C)CC2)c1C (centres undefined)	.	.	/	.	.
O=C(NCCc1ccc(Cl)cc1)c1ccc2c(c1)N(Cc1ccc(F)cc1Cl)C(=O)CS2	.	?	/	.	.
COc1ccc(O)c(C(=O)c2cc(SCC(=O)O)c3nc4sc5c(c4c(=O)n3c2)CCCC5)c1	.	.	.	17.8µM	.
O=C1/C(=N\S(=O)(=O)c2cccs2)C([n+]2ccccc2)=C([O-])c2ccccc21	?	?	-51.4	?	?
CC(=O)Oc1cccc(/C=C2\Sc3ccccc3C2=O)c1	?	.	.	10µM	.
COc1ccc(OC)c(Nc2ccc(Nc3cc(OC)ccc3OC)nn2)c1	13µM[quencher]	?	.	?	.
CCOc1ccccc1N1CCN(C2=C(NS(=O)(=O)c3cccs3)C(=O)c3ccccc3C2=O)CC1	13µM[quencher]	?	.	8.9µM	?
CCc1cc2c(=O)[nH]c(-c3ccccn3)nc2s1	.	.	.	?	.
O=C1/C(=C\c2ccco2)SC(=S)N1C1CCS(=O)(=O)C1 (centres undefined)	?	?	.	25µM	.
COc1ccc(Nc2nc(N(C)c3ccccc3)nc(N)c2[N+](=O)[O-])cc1	/	/	.	/	.
CCOC(=O)c1cc2c(=O)n3ccccc3nc2n(CC2CCCO2)c1=NC(=O)c1ccc(C)cc1 (centres undefined)	.	.	/	.	.
O=C(Nc1ccc(Cl)cc1)Nc1nc(-c2ccccc2O)cs1	3.5µM[quencher]	?	.	.	.
O=c1oc2c(O)cccc2cc1-c1nc2ccccc2[nH]1	/	/	.	/	.
O=C(CSCc1nc2ccccc2[nH]1)Nc1ccc2ccccc2c1	?	?	.	22.4µM	.
COc1ccc(Nc2c3c(nc4ccc(NC(=O)c5cc(Cl)ccc5OC)cc24)CCCC3)cc1OC	?	.	/	7.1µM	?
Nc1ccc(Cc2ccc(N)c(O)c2)cc1O	?	?	.	14µM	.
SMILES	Tau fluor cs	Tau FP inhib	FBPA coupling cs	Tau ThT inhib	USP1-UAF1 inh
CC(C)NC(=O)c1sc2ncccc2c1-n1cccc1	.	.	/	.	?
c1ccc(-c2ccc(OCCN3CCCC3)cc2)cc1	/	/	.	/	/
Cc1ccc(OCC(=O)N(Cc2ccco2)c2ccccn2)cc1	.	.	/	.	.
O=c1nc(/C=C/c2ccc(-c3ccc(F)cc3)o2)cc(C(F)(F)F)[nH]1	.	.	.	16µM	/
COc1cc(/C=N/NC(=O)c2cc(-c3ccccc3)sc2N)cc(OC)c1OC	12.6µM[quencher]	?	.	/	.
COc1ccc2c(c1-c1c3c(cc(Br)c1OC)CCCC3)CCCC2	.	.	.	.	/
COc1ccc2c(c1)C(=O)[C@@H](OC(=O)N[C@H](C)C1CCCCC1)[C@H](c1ccc(OC)c(Br)c1)O2	.	.	.	.	/
CC1=Nc2ccccc2/C1=C/c1sc(=S)n(-c2cccc(C(=O)O)c2)c1O	?	.	.	3.5µM	28µM
COc1ccc(C2NC(=O)c3c(sc4c3CCN(C)C4)N2)cc1O (centres undefined)	.	.	/	5.6µM	.
CN(CC(=O)Nc1ccc(Cl)c(Cl)c1)CC(=O)N1CCc2ccccc21	/	/	/	/	.
O=C(/C=C/c1ccccc1)CC(=O)c1ccccc1O	?	?	.	12.6µM	.
O=C(/C=C/c1ccc(OC(F)F)cc1)Nc1cccc(S(=O)(=O)NC2=NCCCCC2)c1	/	/	/	/	.
CCCCOc1ccc(/C=C2/Sc3ccccc3C2=O)cc1	?	.	.	3.55µM	.
O=C1CC(c2nc(-c3ccc(Cl)cc3)no2)CN1c1ccc2c(c1)OCCO2 (centres undefined)	.	.	/	.	.
Cc1ccc(NC(=O)c2cccc(N3CCCS3(=O)=O)c2)cc1C	.	.	/	.	.
Cc1ccc(Cl)cc1-c1ccc(C=Nc2ccc(N3CCOCC3)cc2)o1	.	.	.	?	.
O=C(c1ccc2c(c1)N(Cc1ccccc1F)C(=O)c1ccccc1S2)N1CCOCC1	?	.	-42	/	.
CC1(C)CC(=O)C2=C(C1)N(c1cccc(O)c1)C1=C(C2)C(=O)CC(C)(C)C1	.	?	-36	?	.
C=C1CCN(C(Cc2ccccc2)C(=O)Nc2ccc(OC)cc2)S(=O)(=O)c2ccccc21 (centres undefined)	/	/	.	/	/
O=C(O)c1cncc(Br)c1	.	.	.	.	.
CC(C)C(=O)NC(c1ccccc1)c1cc([N+](=O)[O-])c2cccnc2c1O (centres undefined)	.	.	.	?	.
COc1ncnc2c1NC1=C(S2)C(=NCCC(=O)O)CC(C)(C)C1	.	.	-48.1	.	?
COc1ccc2nc3oc(C(=O)Nc4cccc(C(F)(F)F)c4)cc3cc2c1	.	.	/	?	.
Cc1c(C(=O)c2no[n+]([O-])c2C(=O)c2cnn(C)c2C)cnn1C	.	?	.	14µM	.
CCOc1ccc(C2C(=O)N(C3CCCCC3)CC(=O)N2Cc2ccc(F)cc2)cc1OC (centres undefined)	.	.	/	.	.
CN(c1ccc(C(=O)Nc2ccc(Cl)cn2)cc1)S(=O)(=O)c1ccccc1	.	.	.	.	.
Cc1ccc(S(=O)(=O)NN2C(=O)/C(=C/c3cccn3C)SC2=S)cc1	.	.	.	10µM	/
CCOC(=O)c1ccc(N2C(=O)c3[nH]nc(-c4ccc(OC)cc4)c3C2c2cccc(O)c2)cc1 (centres undefined)	?	15.8µM	/	?	.
COc1cc(/C=C2\SC(c3ccc(C)cc3)=NC2=O)ccc1O	?	?	.	14µM	.
